Data: PubChem BioAssay AID1851 (National Center for Advancing Translational Sciences (NCATS), 2009)
Several values for one entry are separate records, joined by “and”; a condition that tells them apart may be missing. Equal entries are not always repeated. About 4,000 (25%) of roughly 16,000 compounds were called active. About 26% were inconclusive and are not listed. The call rests on the fitted dose curve; in most records, active means well fitted curve in the direction sought with a large enough effect; inconclusive means small, poorly fitted or top-dose-only effect, or effect the other way; inactive means no such curve, though single readings can be large or run the other way. These entries were drawn from the full list.

Target: Cytochrome P450 2C9 (Homo sapiens) (UniProt P11712)
Assay: Cytochrome panel assay with activity outcomes
Conditions: recombinant CYP, pro-luciferin dealkylation, luminescence, p450-cyp2c9; series mostly up to 57.1 µM; activity, negative = inhibition: at the top concentration
Description: The P450 gene superfamily is involved in the metabolism and clearance of xenobiotics. This assay used various human CYP P450 isozymes to measure the dealkylation of various pro-luciferin substrates to luciferin. The luciferin is then measured by luminescence after the addition of a luciferase detection reagent. Pro-luciferin substrate concentration in the assay was equal to its KM for its CYP P450 isozyme. Inhibitors and some substrates limit the production of luciferin, and decrease measured luminescence.
NCGC Assay Protocol Summary:
1, Reagent, 2 uL, Isozyme and Pro-Luciferin
2, Library compounds, 23 nl, 40 uM to 0.24 nM dilution series
3, Controls, 23 nl, Isozyme specific inhibitor
4, Reagent, 2 uL, NADPH regeneration solution
5, Incubation time, 60 min, Isozyme specific temperature
6, Reagent, 4ul, Detection reagent
7, Incubation time, 20 min, Isozyme specific temperature
8, Detection, 1 sec, ViewLux luminescent read
The luciferase-based P450-GloTM Screening Systems were obtained from Promega (Madison, WI) for CYP 1A2 (V9770), CYP 2C9 (V9790), CYP2 C19 (V9880), CYP 2D6 (V9890), and CYP 3A4 Luciferin-PPXE (V9910) and were adapted for 1,536-well microplates and an automated protocol. The control compounds furafylline for 1A2 (F124), sulfaphenazole for CYP 2C9 (S0758), ketoconazole for CYP 2C19 (K1003), quinidine for 2D6 (Q3625), and ketoconazole for 3A4 (K1003) were purchased from Sigma Aldrich (St. Louis, MO). Recombinant P450 enzymes were obtained from baculovirus constructs expressed in insect cells (BD/Gentest).
Medium-binding white solid Kalypsys plates used. Mixtures kept on ice. 1A2: 10 nM 1A2, 100 uM Luc-ME, 100 mM KPO4; 2C9: 10 nM 2C9, 100 uM Luc-H, 25 mM KPO4; 2C19: 5 nM 2C19, 10 uM Luc-H EGE, 50 mM KPO4; 2D6: 5 nM 2D6, 30 uM Luc-ME EGE, 100 mM KPO4; 3A4: 10 nM, 25 uM Luc-PPXE. All amounts are reflected in their final concentration, working concentration is 2x.
NADPH regeneration solution: 1.3 mM NADP+, 3.3 mM glucose-6-phosphate, 3.3 mM MgCl2, 0.4 U/mL glucose-6-phosphate dehydrogenase for all isozymes, 200 mM KPO4 for 3A4. Mixture prepared at RT but kept on ice during automated run.
RT incubation in auxilliary plate hotel for 1A2, 2D6, and 3A4; 37C for 2C9 and 2C19.
Keywords: P450, CYP1A2, CYP2C19, CYP2C9, CYP2D6, CYP3A4, Luciferase, MLSMR, MLSCN, NIH Roadmap, qHTS, NCGC
On the % scale 0 is the no-effect control and ±100 the full control effect.

Sequence of Cytochrome P450 2C9 (Homo sapiens) (P11712 whole entry, looked up): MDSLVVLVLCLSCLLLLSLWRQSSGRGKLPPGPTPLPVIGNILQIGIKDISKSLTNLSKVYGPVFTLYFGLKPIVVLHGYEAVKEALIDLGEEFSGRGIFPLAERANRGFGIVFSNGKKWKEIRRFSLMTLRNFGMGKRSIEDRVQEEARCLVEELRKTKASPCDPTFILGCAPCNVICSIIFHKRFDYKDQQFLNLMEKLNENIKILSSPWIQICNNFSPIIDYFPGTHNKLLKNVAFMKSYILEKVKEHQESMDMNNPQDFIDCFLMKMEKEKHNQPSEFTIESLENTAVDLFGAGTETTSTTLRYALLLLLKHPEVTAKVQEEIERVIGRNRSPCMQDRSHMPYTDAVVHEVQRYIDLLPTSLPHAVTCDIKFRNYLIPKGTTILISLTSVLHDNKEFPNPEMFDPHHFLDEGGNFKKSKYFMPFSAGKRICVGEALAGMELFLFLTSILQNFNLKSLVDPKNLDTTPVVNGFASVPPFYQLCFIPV

AC50, active:
Nc1c2c(=O)oc(-c3ccccc3)cc2nn1-c1ccccc1 10 µM, CCOC(=O)C1=C(C)NC2=C(C(=O)C(C(=O)OCC)C(c3ccc(OC)cc3)C2)C1c1ccccn1 (stereo not drawn) 8.91 µM, O=C(/C(=C/c1ccc(Cl)cc1)c1nc2ccccc2[nH]1)c1ccccc1 0.631 µM, Cc1ccc(-c2n[nH]c(=S)n2/N=C/c2cccn2C)cc1 12.6 µM, CCc1ccc(C(CC(=O)c2ccc(Cl)cc2)C(=O)O)cc1 (stereo not drawn) 10 µM, O=C(/C=C/c1ccc2c(c1)OCO2)NCCSCc1cccc(Cl)c1 5.01 µM, Cc1ccc(/C=C/c2ccc(=O)n(Cc3ccc(Cl)cc3Cl)n2)cc1 3.16 µM, CC(C)(C)N(NC(=O)Nc1ccccc1)C(=O)c1ccccc1Cl 14.1 µM, COc1ccc(/C=N/NC(=O)c2cc(-c3ccc(C)cc3C)nc3ccccc23)cc1COC(C)=O 0.794 µM, CCNC(=S)NNC(=O)c1cc(C2CC2)nc2ccccc12 2 µM, O=C(COc1ccccc1C(=O)N/N=C\c1ccc(O)c(O)c1)N/N=C/c1ccc(O)c(O)c1 12.6 µM, O=C(CCCn1c(=S)[nH]c2ccc(Br)cc2c1=O)N1CCN(c2ccccn2)CC1 3.16 µM, COC(=O)[C@@]1(Cc2ccccc2)[C@H]2c3cc(C(=O)N(C)C)n(Cc4ccsc4Br)c3C[C@H]2CN1C(=O)c1ccccc1 3.98 µM, CCN(CC)C(=S)SSC(=S)N(CC)CC 2.51 µM and 398 nM, COc1ccccc1C(=O)N1CCN(c2ccccn2)CC1 14.1 µM, COCCn1c(=O)c(-c2cc(F)cc(F)c2)nc2cnc(Oc3cccc(Cl)c3)nc21 3.98 µM, Cc1cc(=O)[nH]c(SCC(=O)Nc2nc3c(s2)CCCC3)n1 15.8 µM, CC/C(=N/Nc1ccccc1)c1cnnc(SC)n1 0.891 µM

AC50, inactive:
C=C[C@@]1(C)CC(=O)[C@@]2(O)[C@@]3(C)[C@H](O)CCC(C)(C)[C@@H]3[C@H](O)[C@H](OC(C)=O)[C@]2(C)O1

activity, negative = inhibition, inactive:
CC(=O)OC[C@H]1O[C@@H](O/N=C(\C)CCN2CCc3nc(-c4ccccc4)c(-c4ccccc4)cc3C2)[C@H](OC(C)=O)[C@@H](OC(C)=O)[C@H]1OC(C)=O 4.27% [at 11.4 µM], Cc1cc(C)c(S(=O)(=O)Nc2cccc(C(F)(F)F)c2)c(C)c1 -21.9%, Oc1c(CN2CCN(c3ccccc3)CC2)cc(Br)c2cccnc12 7.75% [at 11.4 µM], NCC[C@H](N)C(=O)O 0.553% [at 11.4 µM], COC(=O)N1CCC2(CCN(Cc3nccs3)CC2)CC1 6.72%, COCC(=O)N1CCC[C@@]2(CCN(C(=O)Nc3cccc(F)c3)C2)C1 3.07%, Nc1ncnc2c1ncn2[C@@H]1O[C@@H](C(=O)NC2CC2)[C@H](O)[C@@H]1O 26.2%, CN1CCc2cc(Cl)c(O)cc2[C@H](c2ccccc2)C1 27.1%, CC(=O)NCCc1c[nH]c2ccc(O)cc12 -8.66%, Cc1cc(=O)n2c3ccccc3n(CC(O)CN3CCCCC3)c2c1C#N (stereo not drawn) -16.7%, Cc1c(C)c2c(c(C)c1O)CC[C@@](C)(C(=O)O)O2 1.61% [at 25.6 µM], Cc1[nH]c2ccccc2c1C(c1ccccn1)N1CCC(C)CC1 (stereo not drawn) -1.22%, CS(=O)(=O)Nc1cccc(-c2nc(NCCN3CCOCC3)c3ccccc3n2)c1 3.9% [at 2.29 µM], CO[C@H]1COC(=O)[C@H](C)COC(=O)C/C=C\[C@@H](C)[C@H](OC)COC(=O)C/C=C\[C@@H]1C 8.36% [at 11.4 µM], CCc1ccc(OCC(=O)NNC(=O)CSc2ncnc3sc(C)c(C)c23)cc1 13.8%, CCCCCCCC/C=C\CCCCCCCC(=O)NCc1ccc(O)c(OC)c1 -9.24%, CC[C@]1(O)C[C@@H]2CN(CCc3c([nH]c4ccccc34)[C@](C(=O)OC)(c3cc4c(cc3OC)N(C=O)[C@H]3[C@@](O)(C(=O)OC)[C@H](C(=O)OC)[C@@]5(CC)C=CCN6CC[C@]43[C@H]65)C2)C1 -28.6%, COc1ccc(C2C(C(=O)N3CCOCC3)CCC(=O)N2c2ccc(OC)cc2)cc1 (stereo not drawn) -18.2%, CC[C@@H]1CC(=O)N(SC[C@H](N)C(=O)O)C1=O 10.2% [at 11.4 µM], COc1ccccc1N1CCN(C[C@@H](C(=O)NC(C)(C)C)c2ccccc2)CC1 9.59%, FC(F)(F)c1ccccc1-c1nccc(NCc2cccs2)n1 -24.4% [at 2.29 µM], O=C(O)/C=C\C(=O)Nc1ccc2c(c1)-c1ccccc1C2 -10.9% [at 11.4 µM], O=C1Nc2ccccc2C(O)(C(=O)NCc2ccc3c(c2)OCO3)N1c1ccc(Cl)c(Cl)c1 (stereo not drawn) -27.3%, CN(C)C(=O)c1ccc(-c2ccc3ncnc(N4CCOCC4)c3c2)cc1 20.2% [at 2.29 µM], CC[C@@]1(O)C(=O)COc2c1cc1n(c2=O)Cc2c-1nc1cccc(C(C)C)c1c2[Si](C)(C)C -14.7%, COc1cccc(/C=c2/s/c(=C(\C#N)C(=O)N3CCOCC3)n(-c3ccccc3)c2=O)c1 -17.4%, CC(C)C(=O)N[C@@H]1CCCN1C(=O)/C=C\c1ccccc1 -11.6% [at 11.4 µM], COC(=O)N1CCC2(CC1)CCN(c1ccncc1)CC2 14.6%, C=CC[C@@H](C(=O)O)c1ccccc1 -1.11% [at 11.4 µM], Cc1noc(C)c1-c1nccc(NCCN2CCOCC2)n1 3.29% [at 2.29 µM], O=C(O)CCC(=O)c1ccc2sc3ccccc3c2c1 -2.22% [at 11.4 µM], CO[C@@H]1COC(=O)C/C=C\[C@H](C)COC(=O)[C@H](C)NC(=O)C/C=C\[C@H]1C -7.79% [at 11.4 µM], CCNC(=S)NNC(=O)c1cccc(Br)c1 -10.1%, Nc1nc(=O)c2[nH]cnc2n1O -5.05% [at 11.4 µM], CN(C)CCn1c(C(=O)O)cc2ccccc21 -16.7%, Cc1nn(CC(O)COc2ccc3c(c2)CCC3)c(C)c1Br (stereo not drawn) -23.7%, Cc1nc2c([nH]1)c(=O)n(C)c(=O)n2Cc1ccco1 13.3%, N#C/C(=C\c1cccs1)C(=O)NCC1CCCO1 (stereo not drawn) -24.7%, CC(=O)OC[C@@H]1O[C@H](CCO/N=C\[C@@H](C)[C@H](OCc2ccccc2)C(C)C)C=C[C@@H]1OC(C)=O -15.4% [at 11.4 µM]
